CYP2C19 inh: human CYP2C19 inhibition | P33261 | CYP2C19 Supersomes, luciferin-H EGE luminescence, 30 min | inhibition, % at 5 µM | 96,000 compounds, 21% hits | AID 778;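 active = CYP2C19 inhibition above a set limit at 5 µM in the primary screen, cut at about 50% in these data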;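 note: plate controls were negative control wells for no effect and 2.5 mM tranylcypromine positive control for full effect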
Target sequence (P33261 whole entry, looked up): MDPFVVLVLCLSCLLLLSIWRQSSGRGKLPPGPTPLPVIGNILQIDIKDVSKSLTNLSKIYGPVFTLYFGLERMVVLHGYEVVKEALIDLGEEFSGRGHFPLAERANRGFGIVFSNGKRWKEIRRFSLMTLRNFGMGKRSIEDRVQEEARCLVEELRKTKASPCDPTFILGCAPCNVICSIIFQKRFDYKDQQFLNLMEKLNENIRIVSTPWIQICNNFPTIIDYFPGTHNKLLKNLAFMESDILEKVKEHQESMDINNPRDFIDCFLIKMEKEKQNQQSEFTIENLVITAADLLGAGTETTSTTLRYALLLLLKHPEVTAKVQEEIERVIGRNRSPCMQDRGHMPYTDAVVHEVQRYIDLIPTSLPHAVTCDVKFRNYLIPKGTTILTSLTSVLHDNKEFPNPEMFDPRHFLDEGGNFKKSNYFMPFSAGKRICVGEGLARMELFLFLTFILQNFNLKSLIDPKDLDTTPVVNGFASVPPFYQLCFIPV
CYP2C19 activ: activators of human cytochrome P450 2C19; 96,000 tested, under 10 active; activation factor at 5 µM; P33261; recombinant CYP2C19, luciferin-H EGE luminescence; hits give high values; 0 = fully inhibited enzyme, 1 = untreated enzyme;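 active = activation factor of at least 2 at 5 µM in the primary screen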;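 note: 0 = wells with 2.5 mM tranylcypromine and 1 = vehicle-only wells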
Measles CPE: protection of cells from measles virus. Measles virus-infected cells, CPE protection, absorbance. protection (pct of control), % at 4 µM. 140,000 compounds, 1.5% hits. AID 841; in the data active = protection mostly above about 24%, no sharp cut-off; inactive = mostly below about 26%
CYP2C9 inh: human CYP2C9 inhibition; P11712; CYP2C9 Supersomes, luciferin-H conversion, luminescence; inhibition, % at 5 µM; 96,000 compounds, 20% hits;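 active = blocking of liver enzyme CYP2C9 beyond about 50% at 5 µM, limit read from the data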
CYP2C9 activ: increases human cytochrome P450 2C9 activity. recombinant CYP2C9, luciferin-H conversion, luminescence; hits give high values; factor 1 = untreated enzyme, 0 = blocked. activation factor at 5 µM. 96,000 compounds, 1.4% hits. AID 1024;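 active = activation factor of 2 or more for CYP2C9 at a 5 µM dose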;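 note: 0 = sulfaphenazole-blocked wells and 1 = vehicle-only wells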
Active calls of the source: *. Rows were chosen to be rich in hits. Some 22% of all compounds tested hit in one or more screens of this group.

Results for COc1cc(C2CC(=O)NC(SCC(=O)Nc3ccccc3C)=C2C#N)ccc1O (configuration not stated) ?
CYP2C19 inh: 40.8; CYP2C19 activ: 0.6; Measles CPE: 4.5; CYP2C9 inh: -15.3; CYP2C9 activ: 1.2

Results for Cc1cc(O)c(C(C[N+](=O)[O-])c2ccc(Cl)cc2Cl)c(=O)o1 (configuration not stated) ?
CYP2C19 inh: 77.1*; CYP2C19 activ: 0.2; Measles CPE: 3.0; CYP2C9 inh: 97.6*; CYP2C9 activ: 0

How did O=C(NCc1ccccc1)C1CCN(C(=O)NCc2ccccc2)CC1 do in these assays?
CYP2C19 inh: -7.3; CYP2C19 activ: 1.1; Measles CPE: 5.0; CYP2C9 inh: 2.7; CYP2C9 activ: 1

What do the screens show for `CCOc1ccc2c(c1)-c1c(ssc1=S)C(C)(C)N2`?
CYP2C19 inh: 71.6*; CYP2C19 activ: 0.3; Measles CPE: 23.0; CYP2C9 inh: 71.6*; CYP2C9 activ: 0.3

Results for O=C(Nc1nc2c(s1)CCc1ccccc1-2)c1ccco1 ?
CYP2C19 inh: 24.6; CYP2C19 activ: 0.8; Measles CPE: 24.4; CYP2C9 inh: -27.2; CYP2C9 activ: 1.3

What do the screens show for `Cc1cc2nnc(SCCCCN3C(=O)c4ccccc4C3=O)n2c2ccccc12`?
CYP2C19 inh: 45.1; CYP2C19 activ: 0.5; Measles CPE: 13.5; CYP2C9 inh: -193.9; CYP2C9 activ: 2.9*

What do the screens show for `COc1ccc(NC(=O)C(C)N2c3cccc4cccc(c34)S2(=O)=O)cc1` (configuration not stated)?
CYP2C19 inh: 67.4*; CYP2C19 activ: 0.3; Measles CPE: 12.0; CYP2C9 inh: 49.9; CYP2C9 activ: 0.5

Results for CCOC(=O)CSc1nc2ccc(N3CCOCC3)cc2c(=O)n1Cc1ccccc1 ?
CYP2C19 inh: 75.6*; CYP2C19 activ: 0.2; Measles CPE: 9.3; CYP2C9 inh: 82.9*; CYP2C9 activ: 0.2

What do the screens show for `CCOC(=O)Nc1nnc(-c2ccc(OC)cc2)s1`?
CYP2C19 inh: 26.8; CYP2C19 activ: 0.7; Measles CPE: 25.7; CYP2C9 inh: 15.9; CYP2C9 activ: 0.8

Results for c1csc(-c2nc3nc4ccccc4nc3n2Cc2ccc3c(c2)OCO3)c1 ?
CYP2C19 inh: 90.1*; CYP2C19 activ: 0.1; Measles CPE: 8.2; CYP2C9 inh: 96.3*; CYP2C9 activ: 0

Results for CC1CN(S(=O)(=O)c2cccc(C(=O)NCCCn3ccnc3)c2)CC(C)O1 (configuration not stated) ?
CYP2C19 inh: 8.6; CYP2C19 activ: 0.9; Measles CPE: 7.0; CYP2C9 inh: 62.7*; CYP2C9 activ: 0.4

Results for CNc1nc2ccccc2n1N ?
Measles CPE: 8.3

What do the screens show for `CC12CN(C(=O)c3ccco3)CC(c3ccccc3)(CN(C(=O)c3ccco3)C1)C2=O`?
Measles CPE: 10.8

How did CN1CCN(CCCNC(=O)Cn2ncc3c4ccccc4n(C)c3c2=O)CC1 do in these assays?
Measles CPE: 25.2

How did CC(C)(C)NC(=O)C(=O)N/N=C/c1cccs1 do in these assays?
CYP2C19 inh: 10.3; CYP2C19 activ: 0.9; Measles CPE: 6.8; CYP2C9 inh: 32.8; CYP2C9 activ: 0.7

What do the screens show for `COC(=O)c1ccc(CON2C(=O)c3ccccc3C2=O)cc1`?
CYP2C19 inh: 14.7; CYP2C19 activ: 0.9; Measles CPE: 10.3; CYP2C9 inh: -8.0; CYP2C9 activ: 1.1

What do the screens show for `Cc1cc(C)c(C)c(OCC(=O)NCC2CCCO2)c1` (configuration not stated)?
CYP2C19 inh: 62.7*; CYP2C19 activ: 0.4; Measles CPE: 26.0; CYP2C9 inh: -57.2; CYP2C9 activ: 1.6

Results for Clc1ccccc1-c1nnc2sc(-c3ccco3)nn12 ?
CYP2C19 inh: 69.3*; CYP2C19 activ: 0.3; Measles CPE: 5.9; CYP2C9 inh: 32.9; CYP2C9 activ: 0.7

What do the screens show for `O=c1c2cccc3c2c(nn1CN1CCOCC1)-c1ccccc1-3`?
CYP2C19 inh: -10.7; CYP2C19 activ: 1.1; Measles CPE: 58.7*; CYP2C9 inh: 8.3; CYP2C9 activ: 0.9

What do the screens show for `COc1ccc(CCn2c(=O)[nH]c3cc(C(=O)NCCN4CCOCC4)ccc3c2=O)cc1OC`?
CYP2C19 inh: -18.6; CYP2C19 activ: 1.2; Measles CPE: 7.5; CYP2C9 inh: 42.3; CYP2C9 activ: 0.6

How did CCOC(=O)C1CCN(C(=O)Nc2ccc3snnc3c2)CC1 do in these assays?
CYP2C19 inh: 50.6*; CYP2C19 activ: 0.5; Measles CPE: 18.6; CYP2C9 inh: 27.8; CYP2C9 activ: 0.7

How did Cc1cc(C)n(CC(=O)N/N=C/c2cccs2)n1 do in these assays?
Measles CPE: 3.5

What do the screens show for `Cc1ccc(-c2nn(-c3ccccc3)cc2/C=N/NC(=O)CSc2nnc(C)n2-c2ccccc2)cc1`?
CYP2C19 inh: 20.7; CYP2C19 activ: 0.8; Measles CPE: 3.0; CYP2C9 inh: 55.9*; CYP2C9 activ: 0.4

What do the screens show for `CCOC(=O)c1sc2nc3n(c(=O)c2c1C)CCC(C)CC3` (configuration not stated)?
CYP2C19 inh: 37.8; CYP2C19 activ: 0.6; Measles CPE: 5.1; CYP2C9 inh: 33.0; CYP2C9 activ: 0.7

What do the screens show for `COC(=O)c1ccc2c(c1)C(=O)N(C1CCCCC1)C2=O`?
CYP2C19 inh: 3.3; CYP2C19 activ: 1; Measles CPE: 5.1; CYP2C9 inh: -3.1; CYP2C9 activ: 1

How did C(=N\Nc1nc(N2CCOCC2)nc(N2CCOCC2)n1)/c1ccncc1 do in these assays?
Measles CPE: 5.6

Results for CCn1c(CNc2ccc(Cl)cc2)nnc1SCCN1CCCCC1 ?
Measles CPE: 6.8

Results for Clc1ccc(-c2nn3c(-c4ccccn4)nnc3s2)c(Cl)c1 ?
CYP2C19 inh: 34.8; CYP2C19 activ: 0.7; CYP2C9 inh: 28.6; CYP2C9 activ: 0.7

Results for CC1CCN(C(=O)CCc2ccc(S(=O)(=O)NC(C)(C)C)cc2)CC1 ?
CYP2C19 inh: 74.2*; CYP2C19 activ: 0.3; Measles CPE: 12.8; CYP2C9 inh: 62.8*; CYP2C9 activ: 0.4

What do the screens show for `Cc1ccc(C)c(NC(=O)CSc2nnc(CCNC(=O)OC(C)(C)C)o2)c1`?
CYP2C19 inh: 79.9*; CYP2C19 activ: 0.2; Measles CPE: 6.8; CYP2C9 inh: 34.0; CYP2C9 activ: 0.7

How did CCOC(=O)C1CCN(C(=O)c2ccccc2NC(=O)c2ccc(Cl)cc2)CC1 do in these assays?
Measles CPE: 12.2

How did Cc1ccc(-c2noc(CN3C(C)CCCC3C)n2)cc1 (configuration not stated) do in these assays?
CYP2C19 inh: 50.9*; CYP2C19 activ: 0.5; Measles CPE: 4.8; CYP2C9 inh: 35.8; CYP2C9 activ: 0.6

What do the screens show for `O=C(CCNS(=O)(=O)c1cccc2nsnc12)NCc1cccs1`?
CYP2C19 inh: 16.3; CYP2C19 activ: 0.8; Measles CPE: 2.9; CYP2C9 inh: -66.7; CYP2C9 activ: 1.7

What do the screens show for `O=C(Nc1ncc(Cl)cn1)c1cccs1`?
CYP2C19 inh: 22.7; CYP2C19 activ: 0.8; Measles CPE: 4.1; CYP2C9 inh: 0.2; CYP2C9 activ: 1

What do the screens show for `OCCCCCN=c1cc(-c2ccccc2)oc2ccc(Cl)cc12`?
CYP2C19 inh: 0.8; CYP2C19 activ: 1; Measles CPE: 0.8; CYP2C9 inh: 0.7; CYP2C9 activ: 1

What do the screens show for `COc1cc(C2C(C(C)=O)=C(O)C(=O)N2CCN(C)C)ccc1O` (configuration not stated)?
CYP2C19 inh: -12.0; CYP2C19 activ: 1.1; Measles CPE: 8.6; CYP2C9 inh: -9.6; CYP2C9 activ: 1.1

High-throughput results as filed in PubChem BioAssay.
